The results in this text go back to PubChem BioAssay (NCI).

Each structure is given as a SMILES string. This is part of a sample that, as a whole, favours compounds with a hit. Of some 79,000 tested, about 15% had one in any assay. Activity calls are given as the source filed them. Cut-off read from the data, not from the text of the source: active = growth inhibition above about 70%; inactive = the rest.

The test is described as follows: NCI Yeast Anticancer Drug Screen. Data for the rad50 strain (AID 155).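 Note: 0% = growth of vehicle-only cultures of the same strain.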 The following applies: S. cerevisiae rad50 strain growth inhibition; at 50.0 µM; stronger effect = higher value. Summed up: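 Yeast carrying a defined DNA repair defect were exposed to test compounds, and growth was compared with vehicle-treated controls to give percent inhibition.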
With `COc1ccc(C(CC(=O)O)CC(=O)O)cc1[N+](=O)[O-]`, the growth inhibition was 0.75% (inactive). With `COC(=O)c1cc(C(=O)c2ccccc2)cc2c1c(=O)[nH]c1ccccc12`, the growth inhibition is -0.95% (inactive). In the case of `Nc1ccc(C(=O)NN2C(=O)C(Cl)C2c2ccccc2Cl)cc1` (stereo not given), the growth inhibition is 45.2% (inactive). Consider `S=c1nc[nH]c2c1ncn2C1CCCC1`, for which the growth inhibition was -2.25% (inactive).

Consider `Cc1cc(C)c(NC(=O)Nc2cccc(Cl)c2)c(C)c1`, for which the growth inhibition is -0.85% (inactive). On to `O=C(OCC1OC(OC(=O)c2ccccc2)C(O)C1OC(=O)c1ccccc1)c1ccccc1` (stereo not given), for which the growth inhibition was 45.2% (inactive). On to `[O-]c1csc2n(-c3ccccc3)c3ccccc3[n+]12`, for which the growth inhibition was 4.95% (inactive).

With `COc1nc(SC)nc2[nH]ccc12`, the growth inhibition is -1% (inactive). In the case of `O=S(=O)(O)c1cc(N=Nc2cc(S(=O)(=O)O)c3cccnc3c2O)ccc1/C=C/c1ccc(N=Nc2cc(S(=O)(=O)O)c3cccnc3c2O)cc1S(=O)(=O)O.[Cu+2].[Na+]`, the growth inhibition was 18.5% (inactive). In the case of `O=C1CN(Cc2ccccc2)CCO1`, the growth inhibition is 4.95% (inactive). In the case of `CC(C)/C(Cl)=N\OC(NC(=O)P(=O)(c1ccccc1)c1ccccc1)(C(F)(F)F)C(F)(F)F`, the growth inhibition is 58.5% (inactive).

Take `O=c1[nH][nH]c(=O)c2[nH]cnc12`: the growth inhibition was -11.9% (inactive).

With `CN1CCCc2cccc(NC(=O)C3CCCNC3=O)c21` (stereo not given), the growth inhibition is -15.3% (inactive).

As for `CC(=O)Nc1c([N+](=O)[O-])cc(C2CCCCC2)cc1[N+](=O)[O-]`, the growth inhibition was -8.05% (inactive). As for `COC1(c2ccccc2)OC(=O)C(C)(C)c2ccccc21` (stereo not given), the growth inhibition is -5.1% (inactive).
